GBA enhancer – GBA activity enhancers in patient fibroblasts, primary screen, cell-based | hit rate 0.44% among 30,000 | activation, % at 10 µM | L444P Gaucher fibroblasts, 4-MU-glucoside fluorescence, 3 days; in the data active = activation above about 65%;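 also: 0% = vehicle wells and 100% = positive control wells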
Target sequence (P04062 whole entry L483P): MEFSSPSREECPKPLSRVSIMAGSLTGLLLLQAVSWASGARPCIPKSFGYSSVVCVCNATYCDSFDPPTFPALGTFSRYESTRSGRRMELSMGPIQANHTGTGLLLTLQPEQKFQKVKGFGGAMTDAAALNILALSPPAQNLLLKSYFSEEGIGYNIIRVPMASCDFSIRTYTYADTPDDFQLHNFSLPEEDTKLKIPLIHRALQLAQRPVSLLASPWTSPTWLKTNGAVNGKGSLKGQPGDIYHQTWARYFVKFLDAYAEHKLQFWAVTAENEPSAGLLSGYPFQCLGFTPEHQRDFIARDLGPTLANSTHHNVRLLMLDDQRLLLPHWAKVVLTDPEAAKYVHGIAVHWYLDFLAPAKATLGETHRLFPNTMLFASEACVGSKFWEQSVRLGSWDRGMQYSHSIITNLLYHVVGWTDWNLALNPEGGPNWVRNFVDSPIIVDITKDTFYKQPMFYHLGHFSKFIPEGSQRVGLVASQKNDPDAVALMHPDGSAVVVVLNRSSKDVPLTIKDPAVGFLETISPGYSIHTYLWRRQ
The depositor's hits bear a star. Shown is part of a subset that was picked to be rich in hits.

SMILES	GBA enhancer
COCCNC(=O)CSc1nc2ccccc2c(=O)n1CCCC(=O)NCc1ccccc1	-20
COc1cccc(-c2cc(C(F)(F)F)nc(NCc3ccco3)n2)c1	106*
CCOC(=O)N1CCN(C(=O)C(NC(=O)c2ccc(CC)cc2)C(C)C)CC1 (stereo unspecified)	-21
COc1c(Cl)ccc(Cl)c1C(=O)OCC(=O)O	34
Cc1cc(NS(=O)(=O)c2ccc(NC(=O)CCN3C(=O)c4ccccc4C3=O)cc2)no1	93*
COCCN(CCOC)S(=O)(=O)c1ccc(C(=O)Nc2nnc(C)o2)cc1	-9
CC(=O)c1ccc2c(c1)Nc1ccccc1S2	71*
CCC(C)Oc1cccc(C(=O)Nc2ccccc2N2CCOCC2)c1 (stereo unspecified)	-2
O=C(CN(CCc1ccccc1)C(=O)CNS(=O)(=O)c1ccccc1)NCC1CCCO1 (stereo unspecified)	-7
O=C(CN1C(=O)C2(OCCCO2)c2ccccc21)NCc1ccccc1	-4
CCOCCCNC(=O)c1cn(C)c(=O)c2cc(OC)c(OC)cc12	-53
CC(=O)N(Cc1cc2cc(C)c(C)cc2n2nnnc12)CC1COCCO1 (stereo unspecified)	0
COc1ccc(S(=O)(=O)N2CCC(C(=O)Nc3ccccc3C)CC2)c2cccnc12	-13
CCOC(=O)c1c(NC(=O)CSc2nnnn2C)sc(C)c1-c1ccc(C)cc1	19
O=C(Nc1ccccc1N1CCOCC1)c1ccc2ccccc2n1	20
FC(F)(F)c1cc(-c2ccco2)nc(NCc2ccco2)n1	6
CC(C)Oc1cccc(C(=O)Nc2ccccc2N2CCOCC2)c1	65*
COc1ccc(C)cc1NC(=O)CN1CCN(S(=O)(=O)c2ccc(C(C)C)cc2)CC1	21
CCOc1cc(NC(=O)C2CC2)c(OCC)cc1NC(=O)c1cccnc1	-24
Cc1cc(C(F)(F)F)nn1CCCNC(=O)c1cnccn1	-4
O=C(Nc1ccccc1)c1ccc(S(=O)(=O)N2CCCC2)cc1	4
CC(C)n1nnnc1SCC(=O)Nc1ccccc1N1CCOCC1	-14
O=C(CSc1nnc2c(n1)[nH]c1ccc(F)cc12)OCc1ccccc1	76*
COCCn1cnnc1SCC(=O)Nc1ccccc1C(=O)Nc1ccc2c(c1)OCO2	-4
O=C(Cc1coc(-c2ccc(F)cc2)n1)N1CCOCC1	-18
SMILES	GBA enhancer
O=C(CCCNS(=O)(=O)c1cccc2nsnc12)NCc1ccccc1	-16
CC(=O)Nc1cccc(NC(=O)C2CCCN2C(=O)Nc2cccc(C)c2)c1 (stereo unspecified)	-10
COC(=O)CS(=O)(=O)c1ccc2c(c1)CC(=O)N2	-5
CC(=O)NC(Cc1ccc(F)cc1)C(=O)N1CCN(C(=O)NCc2ccccc2)CC1 (stereo unspecified)	6
CC1=C(C(=O)Nc2cccnc2)C(c2ccccn2)n2nnnc2N1 (stereo unspecified)	27
COc1cccc(C2NC(=O)NC(C)=C2C(=O)OCCSC)c1OC (stereo unspecified)	-5
Cc1ccc(C)n1-c1ccc(N2CCOCC2)cc1	-3
COc1ccc(Cl)cc1C(=O)NCC(C)C	-8
CCOC(=O)c1c(C)n(C)c2ccc(OC(C)C(=O)OC)cc12 (stereo unspecified)	72*
Cc1cccc(N2CCN(C(=O)Cc3c(C(=O)O)[nH]c4ccc(Cl)cc34)CC2)c1C	4
COCCN(C(=O)Cn1nnc2ccccc21)C(C(=O)NC1CCCC1)c1cc(OC)ccc1OC (stereo unspecified)	13
CCCn1c(C)nc2c(c1=O)c1nc3ccccc3nc1n2-c1ccc2c(c1)OCCO2	-23
O=C(CN1C(=O)c2ccccc2S1(=O)=O)NCCSC1CCCCC1	812*
O=C(NCCCn1ccnc1)Nc1ccc(Cl)c(Cl)c1	-3
CCCn1c2ccccc2c2nnc(SCC(=O)OCC)nc21	-6
CCCOc1ccc(OC(=O)c2ccc(Br)o2)cc1	-2
O=C(CSc1nnc(-c2ccc(Cl)cc2)o1)N1CCN(c2ccccc2)CC1	-2
Cc1ccc(N2C(=O)Nc3ccc(Br)cc3C2(O)C(=O)NCCCN(C)C)cc1C (stereo unspecified)	119*
O=C(NCCCn1ccnc1)Nc1ccc(Cl)cc1	122*
Cc1ccc(C)c(S(=O)(=O)C(C#N)c2nc3ccccc3nc2N2CCCC2)c1 (stereo unspecified)	13
CC(C)c1nc(SCc2c(F)cccc2Cl)c2c(=O)n(C)c(=O)n(C)c2n1	-16
CCOC(=O)NC(CC(=O)O)c1ccc(OCC)cc1 (stereo unspecified)	81*
O=C(OCc1ccccc1Cl)c1ccc(-n2cnnc2)cc1	-22
COc1cc(NC(=O)CCCC(=O)OCC(F)(F)C(F)F)nc(OC)n1	1
CC(=O)N1CCc2cc(Br)cc(S(=O)(=O)NCCCN3CCCC(C)C3)c21 (stereo unspecified)	3

Source: PubChem BioAssay
